ChEMBL document CHEMBL4513216, “Probing the Open Global Health Chemical Diversity Library for Multistage-Active Starting Points for Next-Generation Antimalarials” (ACS Infect Dis, 2020)
In all, about 69,000 compounds went through this assay and about 8,600 (12%) showed an effect of 50% or more. This is one part of a sample in which strong results are shown more often than they occur.

What follows are compounds tested on Plasmodium berghei (assay: Screen against P. berghei liver stage (PbLuc), transformed with Luciferase, at 10uM). Conditions: tested at 10 uM.
Assay type: functional, HepG2
In the case of Cc1ccc2c(c1)C1(CCNCC1)CC2N1CCOCC1 (centres undefined), the INHIBITION was -58.9%. With Cc1nnc(CN(C)CC(=O)NCCc2ccc(F)cc2)n1C the INHIBITION was -9.39%. COc1ccc(OC)c(CNc2nnc(C(C)(C)C)o2)c1 was tested, and the INHIBITION was -10.9%. With Cc1cccc(N(C)Cc2cc(=O)n3oc(C)cc3n2)c1 the INHIBITION was 43.5%. Compound CNC(=O)c1cccnc1NCc1ccc(Cn2ccnc2)cc1 has an INHIBITION of 85.7%. With CCOCCN1CCN(Cc2nnc(C3CC3)o2)CC1 the INHIBITION was 12.6%. With COCCN1CCC2(CC1)CC(N1CCOCC1)c1ccc(C)cc12 (centres undefined) the INHIBITION was 48.4%. COc1cc(NC(=O)c2ccc(C)c(F)c2)c(C(=O)N(C)C)cc1OC gave an INHIBITION of 14%. Work on CN1CCC(Cc2nc(-c3cnccn3)n(Cc3ccccc3)n2)CC1 yielded an INHIBITION of -14.3%. Compound Cc1cc(S(=O)(=O)N2C[C@H](C3CC3)[C@@H](N)C2)c(C)s1 has an INHIBITION of 1.71%. With CNC(=O)CN1CC[C@H]2CN(C(=O)c3ccccc3C)C[C@H]2C1 the INHIBITION was -28%. With CCOc1ccccc1C(=O)Nc1cccc(C[S+](C)[O-])c1C (centres undefined) the INHIBITION was 16.645%. COCCN1C(=O)CC[C@@H]2[C@@H]1CCN2S(=O)(=O)C1CC1 was tested, and the INHIBITION was 43.9%. Cc1cccc(CN2CCOC3(CCCN(CC(=O)N(C)C)C3)C2)n1 (centres undefined) was tested, and the INHIBITION was 59.3%. Work on Cc1ccc(CNc2cc3[nH]c(O)nc3cc2C)cc1 yielded an INHIBITION of -46.3%. CCn1ncc2[nH]c(-c3cc(OC)c(OC)cc3OC)nc21 gave an INHIBITION of 26.5%. In the case of COCc1ncn(Cc2nc(-c3ccc(OC)cc3F)oc2C)n1, the INHIBITION was 8.86%. O=C(c1ccco1)N1CCCC(c2cc(C(F)(F)F)[nH]n2)C1 (centres undefined) showed an INHIBITION of 36.1%. For CCS(=O)(=O)N1CCc2ccc(NC(=O)NC(C)(C)C)cc21, the INHIBITION was 46.1%. In the case of C1CC(CN2C[C@@H]3CC[C@H]2CN(Cc2noc(C4CCCC4)n2)C3)C1, the INHIBITION was 18.6%. O=C(C1CN(CC2CCOCC2)CC12CCOCC2)N1CCCC1 (centres undefined) gave an INHIBITION of 29.8%. Cc1cnc(CCNc2cccc(CC3CCCNC3)n2)s1 (centres undefined) was tested, and the INHIBITION was 41.5%. Cc1cncc(C2CCN(Cc3ccc(S(C)(=O)=O)cc3)CC2)n1 was tested, and the INHIBITION was 25.3%. Compound O=C1CN(c2ccc(CNC(=O)Nc3nnc(C4CC4)s3)cc2)CCN1 has an INHIBITION of 59.6%. In the case of O=C(c1ccc(=O)[nH]n1)N1CCCC1C1CCCC1 (centres undefined), the INHIBITION was 18%. For COCCNC(=O)c1cc(C(C)C)nc(N2CCCCC2)n1, the INHIBITION was 52.4%. Work on Cc1cccc(N2CCc3ncc(CNc4ccccn4)n3CC2)n1 yielded an INHIBITION of -26.1%. CCC=C(C)C(=O)NCc1ccnc(OC2CCOCC2)c1 showed an INHIBITION of 56%. For Nc1nc2cn(C3CCCC3)c(=O)c-2c[nH]1, the INHIBITION was 51.8%. CCn1nc(C)c2c1cnn2CCNS(=O)(=O)CC was tested, and the INHIBITION was 30%. Compound O=C(Nc1ccccc1)[C@H]1C[C@H]2CN(Cc3cccnc3)C[C@@H]1O2 has an INHIBITION of 59%. For c1ccc(-n2cc(CN3CCCC3Cn3cccn3)nn2)cc1 (centres undefined), the INHIBITION was -18%. CCc1cc(CNC(=O)N2CCN(c3nc(C)c(C)s3)CC2)on1 gave an INHIBITION of 32.4%. With CC1c2ncc(CN3CCN(C)CC3)n2CCN1Cc1cnn(C)c1 (centres undefined) the INHIBITION was 33.2%. In the case of O=C(CCCN1CCOCC1)N1CCCC(CO)(CC2CC2)C1 (centres undefined), the INHIBITION was -4.21%. Cc1ccc2c(cnn2CCC(=O)NCc2csc(C3CC3)n2)c1 was tested, and the INHIBITION was 26.9%. With CCN(Cc1ccco1)C(C)c1nc(C)no1 (centres undefined) the INHIBITION was -97.2%. In the case of Cc1ccc(-c2cnc3n2CCN(C)C32CCN(CC3CC3)CC2)cc1, the INHIBITION was -12.1%. CCc1noc(C(C)N2CCC(C)CC2)n1 (centres undefined) gave an INHIBITION of 2.97%. CCC(CNC(=O)c1ccccn1)N1CCc2ccccc2C1 (centres undefined) was tested, and the INHIBITION was 40.5%. O=C(NCc1ccncc1)C1=NOC2(CCCNC2)C1 (centres undefined) gave an INHIBITION of -6.21%. With CN(CCc1cnn(C)c1)C(=O)CN1C(=O)OC[C@@H]1c1ccccc1 the INHIBITION was 50.8%. With Cc1cc(C(=O)N2CCCC2c2noc(C)n2)[nH]n1 (centres undefined) the INHIBITION was 38.5%. For CC(C)n1nc2c(cc1=O)CN(Cc1nc3ccccc3o1)CC2, the INHIBITION was 26.5%. In the case of CN1CCN(CCCNCc2cc(O)c3cc(F)ccc3n2)CC1, the INHIBITION was 65.6%. Compound CCSc1ccc(C(=O)N2CCC3(CCC(=O)N(C)C3)CC2)s1 has an INHIBITION of 20.3%. With CN(CC1CCOCC1)C1CCCN(c2ccccn2)C1 (centres undefined) the INHIBITION was 18.805%. O=C(CCNC(=O)c1ccccc1)Nc1ccncc1 gave an INHIBITION of 1.58%. Compound O=C(NS(=O)(=O)c1cnn(-c2ccccc2F)c1)c1ccoc1 has an INHIBITION of -17.4%. In the case of O=C(O)c1cc(C=Cc2cccc3ccccc23)ncn1, the INHIBITION was 8.05%. Compound CC(=O)N1CC(Cc2nccc3ccn(C)c23)C1 has an INHIBITION of 47.2%. O=C(CCc1ccco1)NS(=O)(=O)N1CCOc2ccccc21 showed an INHIBITION of 25.2%. In the case of Cn1ccc2cc(CC3COCCN(C(=O)c4ccccn4)C3)ccc21 (centres undefined), the INHIBITION was 20.055%. CCS(=O)(=O)N1CCc2ccc(NC(=O)NC3CCCCC3)cc21 was tested, and the INHIBITION was 8.41%. In the case of CS(=O)(=O)Cc1ccc(Cl)c(NCc2noc(C3CC3)n2)c1, the INHIBITION was 57.8%. In the case of CN(Cc1ccco1)C(=O)Nc1ccc(=O)n(C)c1, the INHIBITION was 60.1%. COc1ccc(CN2CCOC3(CCCN(c4nnc(C)o4)C3)C2)cc1 (centres undefined) was tested, and the INHIBITION was 31.8%. Cn1cc(CC2CCN(C(=O)NCc3cccc(C#N)c3)C2)cn1 (centres undefined) showed an INHIBITION of 8.55%. With Cc1cccc(CN2CCS(=O)(=O)[C@@H]3CCN(S(C)(=O)=O)CC[C@@H]32)n1 the INHIBITION was 39.3%. CC(C)n1cc(CN2CCCN(C(=O)C(C)n3cncn3)CC2)cn1 (centres undefined) showed an INHIBITION of 26.4%. Cc1nc(C)n(CC2CCCCN2CC(=O)Nc2nnc(C)s2)n1 (centres undefined) was tested, and the INHIBITION was 4.71%. Compound CC(CCc1ccccc1F)C(=O)NS(C)(=O)=O (centres undefined) has an INHIBITION of 12.9%. Compound CCCn1ncc(CN(Cc2cccnc2)Cc2ccsc2)c1C has an INHIBITION of 22.9%. In the case of N#Cc1cccc(OCCN2CCCC2C(=O)NC2CC2)c1 (centres undefined), the INHIBITION was -3.21%. CC(NC(=O)N1CCCN(C)CC1)c1ccc2c(c1)OCCO2 (centres undefined) was tested, and the INHIBITION was -9.39%. CN(Cc1cnn(C)c1)C(=O)NCCc1ccc2c(c1)OCCO2 showed an INHIBITION of -2.862%. Compound CCn1ccc(NC(=O)C2CCC(=O)N2Cc2ccc(C)o2)n1 (centres undefined) has an INHIBITION of -20.8%. Compound c1cnc(N2CCC3(COCc4cnc(N5CCOCC5)nc43)C2)nc1 (centres undefined) has an INHIBITION of 68.3%. CN(C)c1ncc(-c2ccc(C(N)=O)cc2)c(C2CCNC2)n1 (centres undefined) gave an INHIBITION of 6.33%. Compound COCC(=O)N1CCCCC1c1ccnc(Nc2cnccn2)n1 (centres undefined) has an INHIBITION of -26.2%. In the case of O=C(CSc1nccc(-c2ccc3c(c2)OCO3)n1)N1CCOCC1, the INHIBITION was -47.8%. Work on COc1ccc(C(C)NCc2cccs2)cc1Cn1cccn1 (centres undefined) yielded an INHIBITION of 10.6%. With CCOC1COC2(CCN(CC3CC3)CC2)C1 (centres undefined) the INHIBITION was 26.7%. With COCCC(=O)N1CC2(CCN(Cc3ccoc3)C2)C1 the INHIBITION was 54.6%. CN1C(=O)CO[C@H]2CN(C(=O)c3ccc4c(c3)CCCC4)C[C@@H]21 gave an INHIBITION of -3%. In the case of CCc1nc(C2CCCN2Cc2nc(C(C)(C)C)no2)no1 (centres undefined), the INHIBITION was 71.2%. In the case of COc1ccccc1N1CCC(N2CCOCC(CO)C2)CC1 (centres undefined), the INHIBITION was 39%. For CCCNC(=O)c1cc(OC)c(OC)cc1N(C)S(C)(=O)=O, the INHIBITION was 24.9%. Work on O=C(NCCCN1CCCCC1)c1ccc(-n2ccc3ccccc32)s1 yielded an INHIBITION of 84.5%. Compound NC(=O)CCN(CC(=O)NCc1cccs1)c1ccc(F)cc1 has an INHIBITION of 47.3%. For COc1ccc(CS(=O)(=O)CC(=O)NCC2CC2)cc1F, the INHIBITION was 19%. O=C(CCc1nc2cc(Br)cnc2[nH]1)NCc1cccnc1 gave an INHIBITION of -2.92%. With Cc1cccc(CN2C(=O)CCC23CCN(C(=O)N2CCCC2)CC3)n1 the INHIBITION was 18.6%. For O=C(c1ccccc1F)N1CCC2(CC1)CC(Oc1ccccn1)CO2 (centres undefined), the INHIBITION was 46.6%. Compound COc1ccc(OCCN(C)CCCn2cnc3c(N)ncnc32)cc1 has an INHIBITION of 10.6%. Compound CC(CN1CCOCC1)OC(=O)c1ccccc1I (centres undefined) has an INHIBITION of 38.9%. COC(=O)c1cccc(C(=O)N2CCN(c3cccc(C)c3C)CC2)n1 was tested, and the INHIBITION was 74.2%. Nc1nc2nc(C3CCCN(C(=O)c4cncs4)C3)ccc2s1 (centres undefined) was tested, and the INHIBITION was 18.3%. CN(Cc1nnc(C2CC2)n1C)C1CCN(CCc2ccncc2)C1 (centres undefined) was tested, and the INHIBITION was -11.2%. Compound Cn1c(=O)c2sccc2n(CC(=O)Nc2cccc(Cl)c2)c1=O has an INHIBITION of -25.5%. O=C1CSC(C(F)(F)F)c2c(O)nn(C3CCCCC3)c2N1 (centres undefined) was tested, and the INHIBITION was 38.1%. Work on c1ccc(Cc2nnc(CN3CCCC(Cn4cncn4)C3)o2)cc1 (centres undefined) yielded an INHIBITION of -15.3%. Compound CCc1nnc(SCC(=O)N2C[C@H]3CC[C@@H](C2)N(CC=C(C)C)C3)[nH]1 has an INHIBITION of 26.7%. Compound CC(C)NC(=O)N1CCC2(CCC(=O)N2CCN(C)C)CC1 has an INHIBITION of 60.5%. Compound CC(C)c1ccc(CN2CCCC3(CC2)CN(C)C(=O)O3)cc1 (centres undefined) has an INHIBITION of -58.7%. With O=C(NC1CCN(c2ccc(-c3ccccc3F)nn2)C1)C1CCC1 (centres undefined) the INHIBITION was 60.8%. With Cn1cc(C(=O)N[C@@H]2CN(Cc3ccc(F)cc3)[C@@H]3CCCO[C@@H]32)cn1 the INHIBITION was -17.1%. COCCC1CCN(CC(C)n2cnc3ccccc32)CC1 (centres undefined) showed an INHIBITION of -3.47%. CCn1cc(CN2CCC(O)(Cn3nc(C)ccc3=O)CC2)cn1 gave an INHIBITION of 6.32%. Compound Cc1nc2cc(=O)[nH]n2c(C)c1CC(=O)NCc1ccoc1 has an INHIBITION of 15.465%. For Cc1oc(-c2ccccc2)nc1CN1CCC(c2ccnn2C)CC1, the INHIBITION was 69.7%. For CCc1nnc2n1CCN(CC(O)CN1CCC(C)CC1)C2 (centres undefined), the INHIBITION was 30.3%. O=C(COCC1CC[C@H]2[C@H](CCN2c2ncccn2)O1)N1CCCC1 (some centres undefined) was tested, and the INHIBITION was 7.31%. CC1(C(=O)N2CCN(C3CCCC3)CC2)CNCCO1 (centres undefined) was tested, and the INHIBITION was -21.4%. O=C(NCC1CCCO1)c1c(-n2cnnn2)sc2c1CCC2 (centres undefined) gave an INHIBITION of -1.58%. In the case of CN(C)CCCC(=O)N1C[C@@H]2CC[C@H]1CN(Cc1ccccc1)C2, the INHIBITION was 11.2%. With COCCN(C)C(=O)Nc1ccc2c(ccn2CCOC)c1 the INHIBITION was 58.4%. Work on FC(F)(F)c1cccc(CN2CCOC[C@H](Oc3cccnc3)C2)c1 yielded an INHIBITION of 63.8%. In the case of O=C(N1CCOCC1)N1CCc2ncc(CN3CCCCC3)n2CC1, the INHIBITION was 15.9%.
